# This is a sample that favours compounds with a hit; in the whole collection about 3.5% have one here.
# TEAD-YAP block: TEAD-YAP interaction inhibition; HEK-TIYL cells, TEAD-Gal4/YAP UAS-luciferase luminescence; inhibition, % at 9.12 µM; actives 1.4% (n = 640,000); in the data active = inhibition above about 32%;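 also: 0% = median of test compound wells and 100% = reference inhibitor wells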
# MITF inh: inhibitors of human MITF; O75030; AlphaScreen MITF homodimerization, bead proximity signal; inhibition, % at 2.6 µM; actives 0.91% (n = 650,000); in the data active = inhibition above about 50%;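 also: 0% = vehicle wells with protein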
# GPR151 activ: human GPR151 activation; PathHunter beta-arrestin GPR151 cells, luminescence; Q8TDV0; activation, % at 11.2 µM; actives 1% (n = 650,000); in the data active = activation above about 4.9%;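 also: 0% = median of compound wells and 100% = cells with positive control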
# FBW7 act: activators of human E3 ligase FBW7 | AID 1259310 | actives 0.13% (n = 650,000) | AlphaScreen FBW7–phospho-cyclin E peptide binding, activator screen | normalized activity (activation), % at 26.1 µM; in the data active = normalized activity above about 1.9%;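 also: purified mutant Fbw7 with reduced substrate affinity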
# GPR151 conf act: confirmation of human GPR151 activators | shares compounds with GPR151 activ | GPR151 PathHunter beta-arrestin cells, luminescence, 90 min; % of EA-reagent control over plate median | activation, % at 11.2 µM | 6,700 tested, under 10 active;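 active = mean percent activation across replicates above the confirmation screen cutoff of 4.91%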
# GPR119 counter: activates human GPR119 in a GPR151 counter-screen | activation, % at 11.2 µM | GPR119 PathHunter beta-arrestin cells, luminescence, 90 min; 0 = compound-well median, 100 = enzyme-acceptor control | AID 1508611 | shares compounds with GPR151 activ | actives 0.3% (n = 6,700);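 active = mean percent activation in the counterscreen above 29.09%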;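 also: counterscreen on off-target GPR119 to flag nonselective hits from the GPR151 activator screen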
# Target sequence (Q8TDV5 whole entry, looked up): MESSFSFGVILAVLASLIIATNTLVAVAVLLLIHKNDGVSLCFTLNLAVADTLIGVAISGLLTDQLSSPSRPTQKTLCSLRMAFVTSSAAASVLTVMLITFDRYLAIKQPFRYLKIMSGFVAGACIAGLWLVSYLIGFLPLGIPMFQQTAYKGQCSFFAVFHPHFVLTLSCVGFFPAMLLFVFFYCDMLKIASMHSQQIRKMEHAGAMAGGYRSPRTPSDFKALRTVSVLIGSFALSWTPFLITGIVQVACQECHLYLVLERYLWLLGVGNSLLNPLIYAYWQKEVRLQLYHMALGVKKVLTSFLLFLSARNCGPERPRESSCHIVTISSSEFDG
# Numbers without * were called inactive; nt = no result shown; ! = a repeat was not active.
SMILES,TEAD-YAP block,MITF inh,GPR151 activ,FBW7 act,GPR151 conf act,GPR119 counter
COc1cccc(N2CC(C(=O)Oc3ccc4ccccc4c3)CC2=O)c1 (stereo not drawn),-8,3,7.3*,0,0,-1
Brc1ccc(-c2c[n+]3c(n2-c2ccccc2)SCC3)cc1,3,-11,-1,0,nt,nt
CCc1ccc(OCCOCCn2c(-c3ccc(Cl)cc3)nc3ccccc3c2=O)cc1,-6,4,0,0,nt,nt
COc1cccc(/C(C)=N/NS(=O)(=O)c2ccc(Cl)cc2)c1,-2,-23,5.3*,0,1,18
CN(CC(=O)Nc1ccc(Cl)cc1)CC(=O)Nc1ccc(C(N)=O)cc1,4,-6,5.4*,0,0,-9
CCOC(=O)c1sc2nc(CN3CCCCC3C)[nH]c(=O)c2c1C (stereo not drawn),-4,-3,0,0,nt,nt
COc1ccc(S(=O)(=O)n2nc(C)cc2C)cc1,0,-1,5.0*,1,0,-3
COC(=O)c1cc(Nc2nc(-c3ccc(OC)cc3)no2)cc(C(=O)OC)c1,2,0,0,0,nt,nt
Nc1cccc(-c2cnn3c(N4CCN(c5ccccn5)CC4)ccnc23)c1,-4,-3,0,0,nt,nt
CC(=O)c1ccc(N2CCN(C(=S)Nc3cccc([N+](=O)[O-])c3)CC2)cc1,-12,1,5.2*,0,0,0
CC(C)CCNC(=O)C1CC(=O)N(c2ccc(Br)cc2)C1 (stereo not drawn),9,14,-1,1,nt,nt
COC(=O)c1ccc(SCC(=O)NCc2ccccc2)c([N+](=O)[O-])c1,6,2,7.4*,0,0,-6
COc1cccc(NC(=O)CCc2ccc(S(=O)(=O)NCC(C)C)cc2)c1,9,-2,0,0,nt,nt
COc1ccc(N2C(=O)CC(NCCOC34CC5CC(CC(C5)C3)C4)C2=O)cc1 (stereo not drawn),5,12,0,0,nt,nt
CCc1nnc(C2CCN(C(=O)NCc3ccccc3)CC2)s1,1,13,-1,0,nt,nt
CN(CCOc1ccccc1)S(=O)(=O)c1cccc2c(S(=O)(=O)N(C)CCc3ccccc3)cccc12,-3,4,1,0,nt,nt
CC(C)Oc1ccc(CNC(=O)Cn2c(=O)oc3ccccc32)cc1,-8,-1,5.3*,0,0,7
Cc1ccc(NC(=O)CSc2nnc(C(C)C)n2C)c(C)c1,0,8,0,1,nt,nt
NC(=O)c1ccc(-n2c(CCC(=O)O)ccc2-c2ccc(F)cc2)cc1,-5,10,9.7*,0,-1,-11
Cc1ccc(/C=C(/C#N)C(=O)Nc2ccc(Cl)cc2)o1,-71,-9,2,0,nt,nt
COCCn1c(SCC(=O)Nc2ccc(C)c(C)c2)nnc1C(C)C,12,7,8.2*,0,0,0
COc1ccc(N2CC(NC(=O)C3CCCC3)CC2=O)cc1 (stereo not drawn),4,12,-1,0,nt,nt
CCOC(=O)c1sc2ncn(/N=C/N(C)C)c(=O)c2c1C,9,5,7.1*,0,1,4
O=C(O)CCCCCNS(=O)(=O)c1ccc(F)cc1,-30,-6,2,0,nt,nt
CCOC(=O)C1=CN(Cc2ccc(OC)cc2)C=C(C(=O)OCC)C1c1ccc(OCC)c(OC)c1,0,-2,-1,1,nt,nt
SMILES,TEAD-YAP block,MITF inh,GPR151 activ,FBW7 act,GPR151 conf act,GPR119 counter
Cc1cc(C)c(C#N)c(SC/C=C/c2ccccc2)n1,-2,4,7.0*,0,-1,-10
Cn1c(Nc2cc(Nc3ccccc3)ncn2)nc2ccccc21,-10,38,-2,0,nt,nt
CCn1c(=N)n(CC(=O)c2ccc(C)cc2)c2ccccc21,-17,7,-1,1,nt,nt
CCOc1ccc(NC(=O)CC2C(=O)N(c3ccc(Cl)cc3)C(=S)N2CCCN2CCC(Cc3ccccc3)CC2)cc1 (stereo not drawn),-17,-1,-1,0,nt,nt
CCCCNC(=O)CSc1nc2c(sc(=S)n2-c2ccccc2OCC)c(=O)[nH]1,2,4,-1,0,nt,nt
N#C/C(=C(/O)COc1ccc([N+](=O)[O-])cc1)c1nnc2n1CCCCC2,-8,-3,5.8*,0,0,-6
NC(=O)c1ccc(-c2cccc3c2OC(CNC(=O)Cc2ccsc2)C3)cc1 (stereo not drawn),4,-11,0,0,nt,nt
O=C(Nc1ccc(Cl)c(-c2nc3ccccc3o2)c1)c1ccccc1F,15,6,-1,0,nt,nt
Cc1cccc(N(Cc2c(F)cccc2Cl)S(C)(=O)=O)c1,6,5,6.9*,1,-1,-14
Cc1ccc(SCC(=O)Nc2cccc(F)c2)cc1,-57,-10,6.4*,0,-1,-6
CCCOC(=O)C1=C(C)NC2=C(C(=O)CCC2)C1c1cccnc1 (stereo not drawn),2,2,6.1*!,0,1,3
Cc1ccc(-c2cc(C(F)(F)F)n3ncc(C(=O)OC(C)C)c3n2)cc1,9,-5,5.4*,0,0,13
CN1C(=O)CC(Nc2ccc(N(C)C)cc2)C1=O (stereo not drawn),9,29,7.3*,0,0,8
CCC1=NN(C(=O)c2ccc(OC)cc2)C(O)(c2ccccc2)C1 (stereo not drawn),-28,11,1,0,nt,nt
O=C1N/C(=C/c2ccccc2F)C(=O)N1c1cccc(Cl)c1,-9,-1,-1,0,nt,nt
CSc1ccc(S(=O)(=O)N(CC(=O)O)c2ccc(C)cc2)cc1,6,19,5.8*,1,-1,-11
S=c1nc2[nH]c3ccc(Br)cc3c2n[nH]1,-15,17,2,0,nt,nt
O=C(Nc1ccc([N+](=O)[O-])cc1Cl)c1ccccc1Cl,-11,-18,8.1*,0,1,11
Cc1cc(N2CCOCC2)nc(NCc2ccccc2)n1,7,13,1,0,nt,nt
COc1cccc(/C=N/NC(=O)c2nnn(-c3nonc3N)c2-c2ccccc2)c1O,15,18,-1,0,nt,nt
CC(C)[C@H](CO)n1c(=O)[nH]c2ncc(-c3cccc(/C=C/C(=O)O)c3)nc21,21,10,0,1,nt,nt
COc1ccc(C2CC(c3cccs3)=NN2C(=O)CSc2nnc(CNC(=O)c3cccc(F)c3)n2C)cc1 (stereo not drawn),-7,-6,0,0,nt,nt
COc1cccc2cc(C(=O)Nc3cc(C)cc(C)c3)c(=Nc3ccc(C(=O)O)cc3)oc12,8,10,2,1,nt,nt
COc1ccc(S(=O)(=O)N2CCCN(Cc3ccccc3)CC2)cc1,4,17,-1,0,nt,nt
CC1(C)CC(=O)c2c(oc3c(Cl)cc(NS(=O)(=O)c4ccc5ccccc5c4)cc23)C1,0,19,10*,2,1,14

# Source: PubChem (The Scripps Research Institute Molecular Screening Center)
